Assay outcomes: PubChem BioAssay, several laboratories
APOBEC3A inh: inhibitors of human APOBEC3A DNA deaminase | inhibition, % at 20 µM | recombinant A3A, FAM/TAMRA ssDNA deamination fluorescence | P31941 | AID 493011 | 330,000 compounds, 0.41% hits;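 active means at least 40% inhibition at 20 µM here, with at most 30% in a related deaminase screen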
Target sequence (P31941 whole entry, looked up): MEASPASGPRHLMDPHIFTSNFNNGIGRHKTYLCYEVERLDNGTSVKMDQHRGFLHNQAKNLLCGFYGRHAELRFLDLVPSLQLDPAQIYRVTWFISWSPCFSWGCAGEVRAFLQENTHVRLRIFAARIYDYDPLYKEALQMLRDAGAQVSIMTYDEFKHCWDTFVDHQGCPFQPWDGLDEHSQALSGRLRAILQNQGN
beta cell repl: MIN6 beta-cell proliferation induction; MIN6 cells proliferation, ATPlite luminescence, 48 h; cells starved in 0.2% serum; 100% = growth in 10% serum; proliferation, % at 10 µM; 330,000 compounds, 0.29% hits; AID 2380;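 active means compounds whose signal lies at least 3.5 SD above the mean of all wells on their plate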
APOBEC3G inh: APOBEC3G (human) deaminase inhibition; recombinant A3G, ssDNA deamination FAM/TAMRA fluorescence; 330,000 compounds, 0.28% hits; inhibition, % at 20 µM;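 active means inhibition of at least 40% at 20 µM, with no more than 30% in the related APOBEC3A deaminase screen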
Target sequence (Q9HC16 whole entry, looked up): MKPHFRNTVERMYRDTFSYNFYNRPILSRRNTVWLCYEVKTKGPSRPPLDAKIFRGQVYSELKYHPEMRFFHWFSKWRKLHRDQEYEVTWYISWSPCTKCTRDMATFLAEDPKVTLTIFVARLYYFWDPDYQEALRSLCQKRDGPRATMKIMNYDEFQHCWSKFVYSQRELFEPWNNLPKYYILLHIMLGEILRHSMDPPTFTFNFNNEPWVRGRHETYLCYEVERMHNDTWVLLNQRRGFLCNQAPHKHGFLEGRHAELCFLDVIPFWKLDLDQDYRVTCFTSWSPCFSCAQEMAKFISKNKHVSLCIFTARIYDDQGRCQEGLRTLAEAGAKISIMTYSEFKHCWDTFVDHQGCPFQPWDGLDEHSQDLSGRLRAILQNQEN
Bfl-1 A1 inh: inhibitors of the anti-apoptotic protein A1, read as caspase activation; caspase activation, % (test concentration not listed); MEF A1-2A-BIM cells, Caspase-Glo 3/7 luminescence, 3 h; percent of clofoctol response, vehicle zero; 330,000 compounds, 0.066% hits; AID 2462;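 active means over half of replicate activation scores above 10%, or exactly half above 10 with the replicate mean above 10; inconclusive means replicate mean below 10 yet half the replicates above 10; inactive means over half of replicates below 10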
APOBEC3A confirm: APOBEC3A (human) deaminase inhibition, confirmed. 1,400 compounds, 63% hits. inhibition, % at 20 µM. shares compounds with APOBEC3A inh. recombinant A3A, ssDNA deaminase UDG fluorescence assay;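 active means inhibition reaching a set limit, 80% of the first screen's cutoff, at 20 µM in any replicate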
UDG ctr A3A: UDG inhibition in APOBEC3A counter-screen; 1,000 tested, under 10 active; inhibition, % at 20 µM; shares compounds with APOBEC3A inh; UDG counterscreen, FAM/TAMRA uracil oligo fluorescence; call rule not given here
APOBEC3G confirm: confirmation of human APOBEC3G DNA deaminase inhibitors; shares compounds with APOBEC3G inh; inhibition, % at 20 µM; 890 compounds, 72% hits; AID 493152; recombinant A3G ssDNA deaminase, UDG/FAM-TAMRA fluorescence;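 active means inhibition reaching a set limit in any replicate at 20 µM, the limit being 80% of the first screen's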
UDG A3G counter: inhibits E. coli UDG, flagging false APOBEC3G inhibitors | shares compounds with APOBEC3G inh | UDG counterscreen, FAM/TAMRA oligo fluorescence | inhibition, % at 20 µM | 710 tested, under 10 active;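 active means compounds giving 40% or more inhibition at 20 µM in any one of the three replicates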;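 further: inhibitors lower the FAM signal released by uracil excision and alkaline cleavage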
Numbers stand for hits; – = inactive; ? = inconclusive; · = no result shown. The list is not random: actives were taken first. Their share in the collection is about 1.1%.

SMILES	APOBEC3A inh	beta cell repl	APOBEC3G inh	Bfl-1 A1 inh	APOBEC3G confirm	UDG A3G counter	others
O=S(=O)(c1cccc(-c2n[nH]c(=S)n2Cc2ccccc2)c1)N1CCOCC1	–	–	46	–	72	–
Cc1cc(-c2ccc(C(C)C)c(S(=O)(=O)N3CCN(c4ccccn4)CC3)c2)on1	–	–	–	–	·	·
C=CCn1c(CNC(=O)c2cccs2)nnc1SCC(=O)c1ccc(Br)cc1	–	–	–	–	·	·
O=c1c2cc(F)ccc2sn1-c1ccccc1	–	–	86	–	88	–
COc1ccc(-n2nc(C(=O)NCC(=O)NCCN(C)C)c3ccccc3c2=O)cc1	–	–	–	–	·	·
Cc1nc(SCC(=O)NCc2ccco2)c2c3c(sc2n1)CCCC3	–	–	–	–	·	·
COC(=O)c1sc(N2C(=O)C(O)=C(C(=O)c3ccc(C)o3)C2c2cc(OC)ccc2OC)nc1C (stereo not drawn)	–	–	–	–	·	·
CCC(C)c1ccccc1NC(=O)c1cccc(-n2cnnn2)c1 (stereo not drawn)	52	–	–	–	·	·	APOBEC3A confirm=34;UDG ctr A3A=–
CCCCCCNC(=O)N[C@@H](C(=O)NCCC[C@H]1CN2C(=NC[C@@H]2Cc2ccccc2)N1CCc1cccc(OC)c1)C(C)C	–	–	54.1	–	32.2	·
O=[N+]([O-])c1ccc(Cl)c(/C=N/n2c(-c3ccncc3)n[nH]c2=S)c1	–	–	48.0	–	57.2	–
COc1ccc(C2NN=C(c3c[nH]c4ccccc34)C2O)cc1 (stereo not drawn)	–	–	–	–	·	·
COc1cc2c(cc1OC)C1=C(C#N)CC/C(=N\S(=O)(=O)c3ccccc3)N1CC2	–	–	–	–	·	·
COc1cccc(C2CCCN2Cc2nc(-c3cnccn3)no2)c1 (stereo not drawn)	–	–	–	–	·	·
Cc1cccc(-c2n[nH]c(=S)n2/N=C/c2ccco2)c1	–	–	47.0	–	79.1	–
Cc1cc(=O)n2nc(-c3ccccc3)sc2c1C#N	–	–	55	–	69	–
C=CCn1c(-c2ccc([N+](=O)[O-])cc2)n[nH]c1=S	–	–	45	–	78	–
CCCN(C(=O)c1ccco1)c1nnc(-c2cccc(C)c2)s1	–	–	64.8	–	–	·
C/C(CC(=O)Nc1ccc2c(c1)OCCO2)=N\NC(=O)COc1ccc(C)cc1Br	–	–	–	–	·	·
CSc1nc2ccc(NC(=O)c3ccc(F)c(F)c3)cc2s1	–	–	–	–	·	·
CCn1c(-c2ccc(C(C)(C)C)cc2)n[nH]c1=S	–	–	–	–	·	·
C/C(=N\NC(=O)COc1ccc(C(C)(C)C)cc1)c1ccc(OC(F)F)cc1	–	–	–	–	·	·
C=CCn1c(-c2cc(Cl)ccc2OC)n[nH]c1=S	–	–	46	–	81	–
CCOC(=O)c1[nH]cc(-c2ccccc2)c1N1CCOCC1	–	–	62	–	41	–
CCN1C(=NCCOC)N[C@@H](c2ccccc2)[C@H](C(=O)OC)[C@H]1C	45.8	–	–	–	·	·	APOBEC3A confirm=74.9;UDG ctr A3A=–
Cc1cccc(-n2c(-c3ccco3)n[nH]c2=S)c1	–	–	53.6	–	60.4	–
SMILES	APOBEC3A inh	beta cell repl	APOBEC3G inh	Bfl-1 A1 inh	APOBEC3G confirm	UDG A3G counter	others
C=CCn1c(-c2csc3ccccc23)n[nH]c1=S	–	–	43	–	–	·
COc1ccccc1NS(=O)(=O)c1cc(NC(=O)c2cccs2)ccc1N1CCCC1	–	–	40.2	–	62.9	–
COc1ccc(Cl)cc1NC(=O)c1ccccc1C	–	–	40.7	–	–	·
Clc1ccccc1-c1nnc2sc(-c3ccc4c(c3)OCO4)nn12	–	–	53	–	40	–
COCCCNC(=S)NNC(=S)Nc1ccccc1	–	–	42	–	72	–
Cn1c(-c2ccc(C(C)(C)C)cc2)n[nH]c1=S	–	–	41	–	73	–
Cc1cccc(-n2c(-c3ccc(Br)o3)n[nH]c2=S)c1	–	–	–	–	·	·
N#Cc1ccccc1CN1C(=O)S/C(=C/c2cccn2-c2ccc(C(=O)O)cc2)C1=O	44	–	–	–	·	·	APOBEC3A confirm=25;UDG ctr A3A=–
S=c1[nH]nc(-c2cccnc2)n1/N=C/c1ccco1	–	–	–	–	·	·
Cc1ccc(-n2c(=O)c3c4c(sc3n3c(=S)[nH]nc23)CCC4)cc1	–	–	–	–	·	·
O=C(Nc1cccc(F)c1)c1ccc2c(c1)OCCO2	–	–	–	–	·	·
Cc1cccc(-c2oc3ccc(-c4ccc5c(c4)OCO5)cc3c2/C=C/c2ccc(N)cc2)c1	–	–	–	–	·	·
CCCCNC(=O)[C@H]1C[C@H]1[C@@H](O)[C@H](CO)NC(=O)[C@H](COCc1ccccc1)NC(=O)OC(C)(C)C	–	–	–	–	·	·
O=c1oc(-c2ccccc2NS(=O)(=O)c2ccccc2)nc2ccccc12	50.2	–	–	–	·	·	APOBEC3A confirm=–;UDG ctr A3A=–
CC(=O)Oc1ccc(N2C(=O)C3C(C2=O)C2(C)C=CC3(C)O2)cc1 (stereo not drawn)	–	–	46.7	–	48.7	·
CCOC(=O)CSc1nc2c(sc(=S)n2-c2ccccc2)c(=O)n1-c1ccc(OC)cc1OC	–	–	40.8	–	28.5	–
COc1ccc2c3c(cccc13)C(=O)N(O)C2=O	·	·	·	–	·	·
CCC(C)N(C(=O)c1csnn1)C(C(=O)NC(C)(C)C)c1ccccc1 (stereo not drawn)	61.6	–	–	–	·	·	APOBEC3A confirm=–;UDG ctr A3A=–
C=CCn1c(-c2cccc(OC)c2)n[nH]c1=S	–	–	51	–	–	·
CN(CC(=O)Nc1ccccc1)CC(=O)Nc1ccccc1Cl	–	–	–	–	·	·
COc1ccc(CC(=O)N2CCN=C2SCc2cccc([N+](=O)[O-])c2)cc1	–	–	–	–	·	·
CCn1c(SCC(=O)NCc2ccccc2)nnc1C(CO)NC(=O)c1ccccc1 (stereo not drawn)	69	–	–	–	·	·	APOBEC3A confirm=62;UDG ctr A3A=–
CCOC(=O)c1sc(N)c(C(=O)Nc2ccccc2OC)c1C	–	–	51.1	–	67.3	–
CCN(CC)S(=O)(=O)c1ccc(-n2cnnn2)c(C)c1	–	–	–	–	·	·
Cc1ccc(N=C2NC(=O)/C(=C\c3cccs3)S2)cc1C	–	–	–	–	·	·
CCn1c2c(c(C)cc1=O)C(=O)CC(C)(C)C2	–	–	–	–	·	·
